A number with no mark means an inactive call. Inconclusive results are not listed. Where a call stands in place of a potency, no number is given. The source made the active and inactive calls. Unless noted, the call rests on the fitted dose curve; in most records, active means well fitted curve in the direction sought with a large enough effect in the repeat runs; inconclusive means weak or mixed curves; inactive means no such curve, though single readings can be large; an effect the other way counts as inactive or inconclusive.
Columns and labels:
[1] = qHTS assay to identify small molecule agonists of the estrogen receptor alpha (ER-alpha) signaling pathway in the presence of an antagonist - cell viability counter screen (AID 1259386);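 further: cells exposed to compounds for 22 h at 37 °C before the viability read; nearly all actives have a fitted effect of over 30% in size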; further: potency means the concentration at half of the fitted maximal effect
Procedure, shortened: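 VM7Luc4E2 cells (endogenous full-length ER-alpha, 4×ERE-luciferase) were held 5 days in phenol red-free medium with 10% charcoal-stripped FBS, plated, then given 10.0nM ICI-182,780 and compounds at 15 concentrations for 22hr at 37C; viability read by CellTiter-Fluor fluorescence.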

[2] = qHTS assay to identify small molecule antagonists of the progesterone receptor (PR) signaling pathway - cell viability counter screen (AID 1346798); further: nearly all actives have a fitted effect of over 50% in size; further: potency means the concentration at half of the fitted maximal effect
Procedure, shortened: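 Viability was determined by ATP-based luminescence (CellTiter-Glo) in PR-UAS-bla HEK293T cells cultured in 2% charcoal-stripped serum and incubated 16 hr with compounds under R5020 stimulation.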

[3] = qHTS assay to identify small molecule antagonists of the TGF-beta/Smad signaling pathway - cell viability counter screen (AID 1346824); further: nearly all actives have a fitted effect of over 50% in size; further: potency means the concentration at half of the fitted maximal effect
Procedure, shortened: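 Cytotoxicity counter-screen run in the same wells as the beta-lactamase Smad reporter read: CellTiter-Glo luminescence after 30 min at room temperature. HEK 293T SBE-bla cells had 5 hr compound exposure at 37 C with TGF-beta1 (0.25 ng/mL stock).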

[4] = qHTS assay to identify small molecule agonists of the TGF-beta/Smad signaling pathway - cell viability counter screen (AID 1346829); further: nearly all actives have a fitted effect of over 45% in size; further: potency means the concentration at half of the fitted maximal effect
Procedure, shortened: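 Here the cytotoxicity of library compounds is measured in SBE-bla HEK 293T cells treated for 5 hr, using CellTiter-Glo added to wells already read for the beta-lactamase reporter.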

[5] = qHTS assay to identify small molecule agonists of the TGF-beta/Smad signaling pathway (AID 1346859; active means well fitted activation curve with a large enough effect in the signal ratio in the repeat runs, not every such curve was filed as active; the % refers to the signal ratio; further: series mostly up to about 77 µM)
Procedure, shortened: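 Dual-wavelength fluorescence (460/530 nm emission) quantified beta-lactamase expression under the Smad binding element in HEK 293T cells following 5 hr compound treatment at 37 C.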

[6] = Human pregnane X receptor (PXR) small molecule agonists, qHTS cell viability counter screen (AID 1346977); further: nearly all actives have a fitted effect of over 50% in size; further: potency means the concentration at half of the fitted maximal effect
Procedure, shortened: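 HepG2 cells stably carrying the PXR-Luc reporter are cultured with 5% charcoal-stripped FBS and treated with compounds for 24hr. CellTiter-Fluor is added at 23hr and fluorescence is read after 1hr.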

[7] = Caspase-3/7 induction in HepG2 cells by small molecules, qHTS assay (AID 1346978); further: nearly all actives have a fitted effect of over 15% in size; further: potency means the concentration at half of the fitted maximal effect
Procedure, shortened: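 Caspase-3/7 induction was measured by Caspase-Glo 3/7 luminescence (30 min, room temperature) after a 17 hr compound exposure of wild-type HepG2 cells seeded at 2,000 per well and pre-incubated 5 hr.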

[8] = Caspase-3/7 induction in CHO-K1 cells by small molecules, qHTS cell viability counter screen (AID 1346979); further: nearly all actives have a fitted effect of over 35% in size; further: potency means the concentration at half of the fitted maximal effect
Procedure, shortened: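 Seeding: 1,500 CHO-K1 cells/well. Rest: 5hr, 37C. Treatment: compounds in DMSO, 16hr. Read: CellTiter-Fluor, 1hr, fluorescence.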

[9] = Caspase-3/7 induction in CHO-K1 cells by small molecules, qHTS assay (AID 1346980); further: nearly all actives have a fitted effect of over 15% in size; further: potency means the concentration at half of the fitted maximal effect
Procedure, shortened: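 Luminescent Caspase-Glo 3/7 read (30min, room temperature) quantified apoptosis induction. Cells were wild-type CHO-K1, treated with compound for 17hr at 37 C and 5% CO2.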

[10] = Caspase-3/7 induction in HepG2 cells by small molecules, qHTS cell viability counter screen (AID 1346981); further: nearly all actives have a fitted effect of over 30% in size; further: potency means the concentration at half of the fitted maximal effect
Procedure, shortened: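 Wild-type HepG2 cells (2,000/well) were allowed to settle for 5 hr at 37 C, 5% CO2, then dosed with compounds in DMSO by pin transfer. After 16 hr at 37 C, CellTiter-Fluor was added and fluorescence read 1 hr later.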

[11] = biological target: Progesterone receptor (Homo sapiens) (UniProt P06401); assay: qHTS assay to identify small molecule antagonists of the progesterone receptor (PR) signaling pathway (AID 1346795; active means well fitted inhibition curve with a large enough effect in the signal ratio in the repeat runs, not every such curve was filed as active; the % refers to the signal ratio; further: potency means the concentration at half of the fitted maximal effect)
Chain of Progesterone receptor (Homo sapiens) (P06401 whole entry, looked up): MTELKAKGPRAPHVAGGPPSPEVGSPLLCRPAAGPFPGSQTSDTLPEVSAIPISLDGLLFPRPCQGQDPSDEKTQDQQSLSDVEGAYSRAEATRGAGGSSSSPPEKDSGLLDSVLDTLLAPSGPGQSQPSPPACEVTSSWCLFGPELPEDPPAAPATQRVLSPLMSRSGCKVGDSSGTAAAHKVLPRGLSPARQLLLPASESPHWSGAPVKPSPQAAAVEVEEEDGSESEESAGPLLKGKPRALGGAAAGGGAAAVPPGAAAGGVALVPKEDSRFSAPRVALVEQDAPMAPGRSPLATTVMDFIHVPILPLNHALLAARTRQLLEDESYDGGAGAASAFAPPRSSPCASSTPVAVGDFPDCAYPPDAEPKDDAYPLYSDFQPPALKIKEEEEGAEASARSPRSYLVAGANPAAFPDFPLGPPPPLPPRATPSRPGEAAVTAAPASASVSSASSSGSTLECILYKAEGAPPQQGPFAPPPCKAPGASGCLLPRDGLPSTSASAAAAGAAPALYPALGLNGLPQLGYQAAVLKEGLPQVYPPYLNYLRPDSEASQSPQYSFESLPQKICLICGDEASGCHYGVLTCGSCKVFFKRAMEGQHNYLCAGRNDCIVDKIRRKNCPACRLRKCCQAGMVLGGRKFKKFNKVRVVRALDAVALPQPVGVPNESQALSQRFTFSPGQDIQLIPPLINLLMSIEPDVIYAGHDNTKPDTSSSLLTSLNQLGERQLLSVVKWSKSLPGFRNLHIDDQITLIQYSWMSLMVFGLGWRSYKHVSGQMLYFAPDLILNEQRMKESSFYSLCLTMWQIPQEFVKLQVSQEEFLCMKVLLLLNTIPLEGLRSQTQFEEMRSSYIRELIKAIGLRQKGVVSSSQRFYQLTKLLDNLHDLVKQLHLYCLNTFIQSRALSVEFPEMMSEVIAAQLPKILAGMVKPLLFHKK
Procedure, shortened: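 After 6 hr plating at 37C in 2% stripped-serum medium, PR-UAS-bla HEK293T cells got compounds, then 1 nM R5020. Sixteen hours later, LiveBLAzer substrate was applied for 2 hr at room temperature and fluorescence was recorded.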

[12] = biological target: Thyrotropin-releasing hormone receptor (Homo sapiens) (UniProt P34981); assay: qHTS assay to identify small molecule antagonists of the thyrotropin-releasing hormone receptor (TRHR) signaling pathway (AID 1346877; active means well fitted inhibition curve with a large enough effect in the repeat runs, not every such curve was filed as active; further: series mostly up to about 51 µM)
Chain of Thyrotropin-releasing hormone receptor (Homo sapiens) (P34981 whole entry, looked up): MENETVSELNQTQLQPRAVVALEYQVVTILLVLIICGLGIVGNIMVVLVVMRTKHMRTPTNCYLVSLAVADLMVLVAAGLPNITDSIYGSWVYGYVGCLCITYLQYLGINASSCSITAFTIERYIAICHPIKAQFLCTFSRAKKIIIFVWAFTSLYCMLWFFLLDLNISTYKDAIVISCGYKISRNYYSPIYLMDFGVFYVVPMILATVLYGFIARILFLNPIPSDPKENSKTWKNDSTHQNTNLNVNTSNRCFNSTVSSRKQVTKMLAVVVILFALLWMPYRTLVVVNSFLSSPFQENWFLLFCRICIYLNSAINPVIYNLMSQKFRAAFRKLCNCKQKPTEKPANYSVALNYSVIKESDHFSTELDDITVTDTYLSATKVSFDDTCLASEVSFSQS
Procedure, shortened: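 TRHR-expressing HEK293 cells were seeded, cultured 18 h at 37 °C, then loaded with calcium dye for 2 h. Compounds were pre-incubated 5 min at room temperature before 1 nM TRH (final) was added, and kinetic fluorescence was recorded for 3 min.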

[13] = biological target: Thyrotropin-releasing hormone receptor (Homo sapiens) (UniProt P34981); assay: qHTS assay to identify small molecule agonists of the thyrotropin-releasing hormone receptor (TRHR) signaling pathway (AID 1346891; calls by dose curve; further: series mostly up to about 58 µM)
Procedure, shortened: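 Kinetic fluorescence (3 min, 1 s intervals) reported intracellular calcium after compound transfer onto TRHR-Hek293 cells pre-loaded with dye for 2 h at 37 °C.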

[14] = biological target: Nuclear receptor subfamily 1 group I member 2 (Homo sapiens) (UniProt O75469); assay: Human pregnane X receptor (PXR) small molecule agonists, qHTS assay (AID 1346982); further: nearly all actives have a fitted effect of over 35% in size; further: potency means the concentration at half of the fitted maximal effect
Chain of Nuclear receptor subfamily 1 group I member 2 (Homo sapiens) (O75469 whole entry, looked up): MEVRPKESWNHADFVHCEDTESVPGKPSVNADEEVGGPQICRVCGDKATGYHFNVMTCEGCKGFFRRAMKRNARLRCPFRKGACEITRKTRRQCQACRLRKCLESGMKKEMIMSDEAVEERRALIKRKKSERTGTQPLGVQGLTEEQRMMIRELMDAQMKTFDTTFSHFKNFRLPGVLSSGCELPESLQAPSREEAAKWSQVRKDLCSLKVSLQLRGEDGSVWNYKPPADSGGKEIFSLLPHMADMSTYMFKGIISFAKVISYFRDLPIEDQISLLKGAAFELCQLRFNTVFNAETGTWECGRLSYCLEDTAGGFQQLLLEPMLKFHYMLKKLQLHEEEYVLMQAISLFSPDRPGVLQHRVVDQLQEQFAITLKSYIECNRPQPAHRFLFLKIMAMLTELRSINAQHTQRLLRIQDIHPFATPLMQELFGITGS
Procedure, shortened: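 PXR-Luc HepG2 cells (CYP3A4 promoter-driven luciferase) were seeded in medium with 5% charcoal-stripped FBS, left 5 hr at 37 C, then exposed to compounds in DMSO for 24 hr. Luminescence was read after ONE-Glo addition.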

[15] = biological target: Acetylcholinesterase (Homo sapiens) (UniProt P22303); assay: Acetylcholinesterase (AChE) small molecule antagonists: colormetric cell-based qHTS assay (AID 1347395; calls by dose curve; further: nearly all actives have a fitted effect of over 30% in size)
Chain of Acetylcholinesterase (Homo sapiens) (P22303 whole entry, looked up): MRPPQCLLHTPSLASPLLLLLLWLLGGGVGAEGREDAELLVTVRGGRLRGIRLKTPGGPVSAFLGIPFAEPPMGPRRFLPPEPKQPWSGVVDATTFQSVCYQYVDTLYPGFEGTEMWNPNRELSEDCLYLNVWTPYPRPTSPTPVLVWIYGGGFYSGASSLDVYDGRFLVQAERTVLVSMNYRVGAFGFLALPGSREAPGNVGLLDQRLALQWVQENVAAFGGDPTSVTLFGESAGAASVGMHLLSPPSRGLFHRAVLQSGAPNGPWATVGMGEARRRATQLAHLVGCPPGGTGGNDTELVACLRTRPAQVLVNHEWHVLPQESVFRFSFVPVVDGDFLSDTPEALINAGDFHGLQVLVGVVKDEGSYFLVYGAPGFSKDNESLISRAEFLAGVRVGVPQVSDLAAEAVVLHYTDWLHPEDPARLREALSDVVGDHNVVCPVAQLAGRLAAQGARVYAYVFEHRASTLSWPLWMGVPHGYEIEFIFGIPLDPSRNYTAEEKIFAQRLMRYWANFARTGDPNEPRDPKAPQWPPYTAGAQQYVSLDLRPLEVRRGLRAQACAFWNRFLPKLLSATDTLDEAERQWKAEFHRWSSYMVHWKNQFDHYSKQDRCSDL
Procedure, shortened: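 Quantitative HTS in attached SH-SY5Y cells: 30 min compound exposure, then 90 min with acetylthiocholine and DTNB at 37 C; colour from thiocholine reports AChE activity.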

[16] = qHTS assay to identify small molecule agonists of the progesterone receptor (PR) signaling pathway - cell viability counter screen (AID 1346799; calls by dose curve; further: nearly all actives have a fitted effect of over 45% in size; further: potency means the concentration at half of the fitted maximal effect)
Procedure, shortened: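 Viability was scored by ATP luminescence (CellTiter-Glo, 30 min, room temperature) in the same wells used for the reporter readout, after 16 hr compound exposure of PR-UAS-bla HEK293T cells.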

[17] = biological target: Progesterone receptor (Homo sapiens) (UniProt P06401); assay: qHTS assay to identify small molecule agonists of the progesterone receptor (PR) signaling pathway (AID 1346784; calls by dose curve; further: nearly all actives have a fitted effect of over 30% in size)
Procedure, shortened: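 The screen uses PR-UAS-bla HEK 293T cells in charcoal-stripped serum (2%). Compounds are applied for 16 hr at 37C after a 6 hr pre-incubation, and reporter activity is detected with a FRET beta-lactamase substrate after 2 hr at room temperature.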

[18] = biological target: Nuclear receptor subfamily 1 group I member 2 (Rattus norvegicus) (UniProt Q9R1A7); assay: Rat pregnane X receptor (rPXR) activation by small molecules, qHTS assay (AID 1346983); settings: rPXR luciferase reporter cells, One-Glo luminescence, 24 h; max activation: stronger effect = higher value; further: potency means the concentration at half of the fitted maximal effect; nearly all actives have a fitted effect of over 20% in size
Chain of Nuclear receptor subfamily 1 group I member 2 (Rattus norvegicus) (Q9R1A7 whole entry, looked up): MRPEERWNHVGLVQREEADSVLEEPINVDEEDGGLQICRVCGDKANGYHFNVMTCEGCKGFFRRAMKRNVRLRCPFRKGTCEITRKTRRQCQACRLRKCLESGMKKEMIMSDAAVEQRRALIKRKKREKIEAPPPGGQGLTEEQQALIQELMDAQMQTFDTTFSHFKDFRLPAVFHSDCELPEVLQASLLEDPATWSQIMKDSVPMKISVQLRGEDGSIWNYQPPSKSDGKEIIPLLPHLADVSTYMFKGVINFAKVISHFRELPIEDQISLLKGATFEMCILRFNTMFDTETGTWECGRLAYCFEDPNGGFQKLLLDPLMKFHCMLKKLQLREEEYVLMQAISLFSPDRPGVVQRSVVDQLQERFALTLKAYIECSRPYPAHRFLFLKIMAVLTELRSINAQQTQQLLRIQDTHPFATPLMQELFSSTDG
Procedure, shortened: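 Luminescent readout (One-Glo luciferase, 30 min room temperature) followed 24 hr compound treatment at 37 C of rPXR cells plated 2,000 per well and preincubated 5hr; qHTS format with compounds delivered in DMSO.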

[19] = biological target: Nuclear receptor subfamily 1 group I member 2 (Homo sapiens) (UniProt O75469); assay: CYP3A4 induction through human pregnane X receptor (PXR) by small molecules, qHTS assay (AID 1346984); further: nearly all actives have a fitted effect of over 40% in size
Procedure, shortened: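 DPX-2 cells (HepG2 co-transfected with PXR and CYP3A4 promoter-luciferase) treated with compounds 24 h at 37C; luciferin-IPA CYP3A4 substrate 3uM final added for 3 h, then One-Glo; luminescence read. qHTS format.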

[20] = biological target: Nuclear receptor subfamily 1 group I member 2 (Homo sapiens) (UniProt O75469); assay: Human pregnane X receptor (PXR) activation by small molecules, qHTS assay (AID 1346985); further: potency means the concentration at half of the fitted maximal effect; nearly all actives have a fitted effect of over 40% in size
Procedure, shortened: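 DPX-2 cells (HepG2 co-transfected with a PXR response element and a CYP3A4-promoter luciferase construct) were seeded at 2,000 per well, rested 5 hr at 37C, then exposed to DMSO-dissolved compounds for 24 hr. Activation was read as luciferase luminescence.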

| Structure (SMILES) | Potency [1] | Potency [2] | Potency [3] | Potency [4] | outcome [5] | Potency [6] | Potency [7] | Potency [8] | Potency [9] | Potency [10] | Potency [11] | Potency [12] | Potency [13] | Potency [14] | Potency [15] | Potency [16] | Potency [17] | Potency [18] | Potency [19] | Potency [20] |
| --- | --- | --- | --- | --- | --- | --- | --- | --- | --- | --- | --- | --- | --- | --- | --- | --- | --- | --- | --- | --- |
| CCCCn1cc[n+](C)c1.[Cl][Fe-]([Cl])([Cl])[Cl] | inactive | inactive | inactive | inactive | inactive | inactive | inactive | inactive | inactive | inactive |  |  |  |  |  |  |  |  |  |  |
| O=c1[nH]c2cc(Cl)ccc2n1C1CCNCC1 | inactive | inactive | inactive | inactive | inactive | inactive | inactive | inactive | inactive | inactive | inactive | inactive | inactive | inactive | inactive |  |  |  |  |  |
| O.O.O.O.O.O.O=S(=O)([O-])[O-].[Ni+2] | inactive | inactive | inactive | inactive | inactive | inactive | inactive | inactive | inactive | inactive |  |  |  |  |  |  |  |  |  |  |
| Cc1ccc([N+](=O)[O-])[c]2c1[O][Hg]2 | 29.8 µM (active) | 4.22 µM (active) | 19 µM (active) | 23.9 µM (active) | inactive | 6.68 µM (active) | inactive | 1.68 µM (active) | inactive | 21.1 µM (active) |  |  |  | 0.668 µM (active) | inactive | 5.31 µM (active) |  |  |  |  |
| N#CCCl | inactive |  | inactive | inactive | inactive | inactive |  | inactive | inactive | inactive | inactive |  |  | inactive | inactive |  |  |  |  |  |
| Oc1cccc(Cl)c1Cl | inactive |  | inactive | inactive | inactive |  | inactive | inactive | inactive | inactive |  | inactive | inactive | inactive | inactive | 27.4 µM (active) |  |  |  |  |
| C1=CCC=C1 | inactive | inactive | inactive | inactive | inactive |  |  | inactive | inactive | inactive | inactive |  |  |  |  | inactive |  |  |  |  |
| CC(C)[C@@H](Nc1ccc(C(F)(F)F)cc1Cl)C(=O)OC(C#N)c1cccc(Oc2ccccc2)c1 (some centres not stated) | inactive | inactive |  |  | inactive |  | inactive | inactive |  | inactive |  |  |  | 7.42 µM (active) | inactive |  |  |  |  |  |
| N#Cc1c2ccccc2cc2ccccc12 | inactive | inactive | inactive | inactive |  |  | inactive |  | inactive |  |  |  |  | 27.3 µM (active) | inactive | inactive |  |  |  |  |
| Cc1cc(C2CC2)nc(Nc2ccccc2)n1 | inactive |  | inactive | inactive | inactive |  | inactive |  |  | inactive | 30.6 µM (active) |  |  | 54.5 µM (active) | inactive |  |  |  |  |  |
| CCOP(=O)(OCC)Oc1nc(Cl)c(Cl)cc1Cl | inactive | inactive | inactive | inactive | inactive |  | inactive |  | inactive | inactive | 5.42 µM (active) | inactive | inactive | 54.2 µM (active) |  |  |  |  |  |  |
| O=C(NC(=O)c1c(F)cccc1F)Nc1ccc(Oc2ccc(C(F)(F)F)cc2Cl)cc1F |  | inactive |  | inactive | inactive | inactive | inactive | 61.1 µM (active) | inactive |  |  | inactive | inactive | 19.3 µM (active) | inactive |  | inactive |  |  |  |
| Fc1ccc(C(OCCN2CCN(CCCc3ccccc3)CC2)c2ccc(F)cc2)cc1 | 29.8 µM (active) |  |  | 23.9 µM (active) | inactive | 16.8 µM (active) |  | 11.9 µM (active) | 23.7 µM (active) | 23.7 µM (active) |  | inactive | inactive | inactive | inactive |  |  |  |  |  |
| Cc1ccccc1OP(=O)(Oc1ccccc1C)Oc1ccccc1C |  | inactive | inactive | inactive | inactive |  | inactive |  | inactive | inactive |  | inactive | inactive | 27.4 µM (active) | inactive | inactive | inactive |  |  |  |
| CC(=O)[O-].CC(=O)[O-].CC(=O)[O-].[Cr+3] |  | inactive | inactive | inactive | inactive |  | inactive |  |  | inactive | inactive |  |  |  |  | inactive | inactive |  |  |  |
| CC[C@]1(O)CC[C@H]2[C@@H]3CCC4=CCCC[C@@H]4[C@H]3CC[C@@]21C | inactive |  | inactive | inactive | inactive | inactive |  |  | inactive |  |  |  |  | 23.7 µM (active) | inactive |  |  | 14.1 µM (active) | inactive | 8.91 µM (active) |
| c1ccc2c(c1)cc1ccc3cccc4ccc2c1c34 |  |  | inactive | inactive |  | inactive | 6.99 µM (active) |  | inactive |  |  | inactive | inactive | 5.55 µM (active) | inactive | inactive |  |  |  |  |
| COC(=O)c1cc(Oc2ccc(Cl)cc2Cl)ccc1[N+](=O)[O-] |  |  | inactive | inactive | inactive | inactive | inactive |  | inactive | inactive | 15.4 µM (active) |  |  | 54.5 µM (active) | inactive |  | inactive |  |  |  |

From PubChem BioAssay (Tox21)
